ELG1 genotoxic – genotoxicity induction in ELG1-luciferase HEK293T cells | HEK293T ELG1-luciferase reporter, luminescence, 16 h | Potency, µM (titrated, usually from 46 µM), for the others: top-dose activity change, positive = activation, actives largely listed as activators | 1.3% of 330,000 active | AID 504466; further: % of control where 0% means no effect; nearly all actives have a fitted effect of over 60% in size
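Genotoxicity was scored as increased ELG1-luciferase reporter signal, measured by ONE-Glo luminescence (30 min, room temperature). Compound or vehicle exposure of the HEK293T reporter cells lasted 16 hr at 37°C.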
NPC1 promoter act – activates the NPC1 promoter. Huh7 NPC1 promoter luciferase reporter, 24 h. Potency, µM (series often up to 9.22 µM), without a hit: top-dose activation, most hits filed as activators. 2.4% of 320,000 active. AID 485313; further: % of control where 0% means no effect; nearly all actives have a fitted effect of over 60% in size
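NPC1 promoter–luciferase Huh7 cells; 24 h compound; luminescence.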
ELG1 repair inh – inhibitors of ELG1-dependent DNA repair in HEK293T cells; HEK293T ELG1-luciferase reporter, luminescence, 16 h; DNA damage induced by 5-fluorouridine; Potency, µM (titrated, usually from 46.1 µM), for inactives: at the highest dose activity change, negative = inhibition, actives largely listed as inhibitors; 2.3% of 330,000 active; further: on the % scale 0 is the no-effect control and ±100 the full control effect; nearly all actives have a fitted effect of over 55% in size
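DMSO vehicle served as the neutral condition. Each well held 2,000 cells given 5-fluorouridine plus compound; after 16 hr at 37 °C/5% CO2, ONE-Glo was added and luciferase measured 30 min later.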
FLuc counter – counter-screen for miR-21 project: firefly luciferase inhibitors or activators. P08659. purified FLuc, Km substrates, luminescence inhibition. Potency, µM (top dose mostly 57.5 µM), inactives show at the highest dose activity change, negative = inhibition, actives largely listed as inhibitors. 6.9% of 360,000 active. AID 588342;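 further: plate controls were vehicle for no effect and reference inhibitor for full effect; nearly all actives have a fitted effect of over 55% in size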
Target sequence (P08659 whole entry, looked up): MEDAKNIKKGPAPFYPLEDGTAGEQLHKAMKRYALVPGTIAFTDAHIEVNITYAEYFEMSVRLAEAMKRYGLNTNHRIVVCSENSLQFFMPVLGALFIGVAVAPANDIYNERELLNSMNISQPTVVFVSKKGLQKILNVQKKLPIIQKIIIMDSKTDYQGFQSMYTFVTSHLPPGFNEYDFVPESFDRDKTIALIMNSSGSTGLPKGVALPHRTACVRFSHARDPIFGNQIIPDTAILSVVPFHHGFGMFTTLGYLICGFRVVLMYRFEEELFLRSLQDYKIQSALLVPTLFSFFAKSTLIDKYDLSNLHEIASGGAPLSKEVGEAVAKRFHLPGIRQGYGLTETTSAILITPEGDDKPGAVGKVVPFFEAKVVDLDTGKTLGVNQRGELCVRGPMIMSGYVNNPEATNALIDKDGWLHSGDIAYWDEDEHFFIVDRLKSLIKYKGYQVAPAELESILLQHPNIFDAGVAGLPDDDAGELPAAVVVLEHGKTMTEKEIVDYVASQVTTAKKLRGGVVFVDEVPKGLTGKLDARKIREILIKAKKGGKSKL
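Purified P. pyralis luciferase (10nM final) with 10uM D-luciferin and 10uM ATP (Km levels) in 50mM Tris acetate pH 7.5, 10mM Mg acetate, 0.01% Tween-20, 0.05% BSA; qHTS 6-point titration, ~60 µM downward; luminescence read.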
Rab9 promoter act – activators of Rab9 promoter; Huh7 Rab9 promoter-luciferase reporter, luminescence, 24 h; Potency, µM (top dose mostly 9.22 µM), for inactives: at the top dose activation, negative = inhibition, most hits filed as activators; 2.8% of 320,000 active; further: % of control where 0% means no effect; nearly all actives have a fitted effect of over 60% in size
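Luminescence from Amplite-detected luciferase (10 minutes, ambient) reports Rab9 promoter activation. Before that, stable Rab9-luciferase Huh7 cells (1500/well, reduced-serum OP-MEM I plus 10% FBS) were exposed to compound for 24 hours at 37C.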
SMN2 splice enh – enhancers of SMN2 splice variant expression | HEK293 SMN2-luciferase splicing reporter, luminescence, 30-36 h | Potency, µM (titrated, usually from 46.1 µM), for inactives: top-dose activity change, positive = activation, actives largely listed as activators | 2.8% of 210,000 active | AID 1458; further: % of control where 0% means no effect; nearly all actives have a fitted effect of over 55% in size
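HEK293 cells carry an SMN2 […]–luciferase reporter in which exon 7 inclusion puts luciferase in frame. Cells were plated 10-12 h before compound addition, then incubated 30-36 h at 37C. ONE-Glo luminescence was read; sodium butyrate at 4.5 mM final served as control.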
Starred values were filed as active, the others as inactive; ? = inconclusive; nt = no result shown; [ ] = remark or other dose. The list is not random: actives were taken first. Their share in the collection is about 9.3%. The call rests on the fitted dose curve; in most records, active means well fitted curve in the direction sought with a large enough effect; inconclusive means small, poorly fitted or top-dose-only effect, or another doubt; inactive means no such curve, though single readings can be large; an effect the other way counts as inactive or inconclusive. Potency means the concentration at half of the fitted maximal effect.

SMILES	ELG1 genotoxic	NPC1 promoter act	ELG1 repair inh	FLuc counter	Rab9 promoter act	SMN2 splice enh
OC1CCCN(C(=S)Nc2ccc(SC(F)F)cc2)C1 (stereo not given)	9.5%	14.1%	?	10.7µM*	14.1%	?
CCOC(=O)N1CCC(N2Cc3cccc(C(=O)Nc4ccc(OC)c(OC)c4)c3C2=O)CC1	-11.9%	7.6%	?	15.1µM*	4.6%	-0.7%
CNC(=O)Nc1cccc2cccnc12	-1.0%	-1.6%	0.0%	5.3%	-4.8%	nt
CCC/C(=N/NC(=O)c1ccc2c(c1)OCO2)c1cccs1	12.7%	13.2%	?	16.9µM*	?	20µM*
O=C(Nc1cccc(C(=O)N2CCCCC2)c1)c1ccc(Cl)cc1	-2.0%	16.1%	2.3%	?	25.8%	nt
O=C(Nc1ccc(-c2nc3ncccc3o2)cc1)c1ccco1	?	2.51µM*	?	8.49µM*	1.58µM*	?
Cc1cc(C)n(-c2nnc(NC(C)(C)C)nn2)n1	?	?	?	21.3µM*	3.16µM*	12.6µM*
CCOC(=O)C1=C(CN2CCN(C)CC2)NC(=O)NC1c1ccc(F)cc1 (stereo not given)	nt	nt	nt	-2.5%	nt	nt
COc1cc(S(=O)(=O)N2CCN=C2c2ccccc2)ccc1F	1.9%	-20.6%	0.4%	1.0%	-14.5%	11.2µM*
Cc1c(C=O)c(=O)n(-c2ccccc2)n1C	-13.1%	1.7%	2.8%	1.2%	-1.9%	5.1%
CCOC(=O)C(=O)Nc1ccc(OCc2ccccc2)cc1	0.4%	-3.2%	17.1%	?	-2.8%	nt
N#Cc1cccc(NC(=O)N2CCC3(CC2)CCN(C(=O)c2cccc(F)c2)CC3)c1	nt	nt	nt	nt	nt	-36.2%
Oc1c(CNc2ccccc2)cc(COCc2ccccc2)c2cccnc12	-0.9%	-13.8%	?	0.4%	-15.5%	nt
COc1ccc(N2CCN(C(=O)CSc3ncccc3-c3nc4ccccc4[nH]3)CC2)cc1	2.8%	8.0%	16.5%	10.7µM*	-2.1%	-30.7%
NNC(=O)c1ccccc1OCc1ccccc1	1.4%	-2.7%	0.0%	-3.3%	-3.6%	nt
Cc1ccc(/C=N/NC(=O)CNC(=O)c2cccs2)cc1	?	1.5%	?	15.1µM*	28.5%	nt
Clc1ccc(Nc2nc3cccnc3s2)cc1	?	2.82µM*	?	?	2.51µM*	12.6µM*
CCN(CC)c1ccc(/C=C2/C(=O)c3ccc(C(=O)O)cc3C2=O)cc1	?	-1.5%	?	0.477µM*	-6.0%	-2.2%
COc1ccccc1NC(=O)C(=O)N/N=C(\C)CC(=O)Nc1ccccn1	0.1%	1.8%	1.5%	?	-15.8%	-1.1%
COc1ccc(CCNC(=O)CCCn2c(=O)c3ccccc3n(Cc3ccccc3C)c2=O)cc1OC	nt	nt	nt	3.8%	nt	2.7%
CCS(=O)(=O)N1CCCC(C(=O)NCCN2CCC(Cc3ccccc3)CC2)C1 (stereo not given)	-1.0%	-4.2%	-11.6%	1.5%	3.3%	-4.1%
CCOC(=O)c1nnn(-c2nonc2-c2ccccc2)c1C	0.4%	-1.7%	16.7%	-0.1%	-7.3%	-7.2%
CN(C)C=NC(=O)c1ccc([N+](=O)[O-])c(CS(=O)(=O)c2ccc(Cl)cc2)c1	-5.1%	-3.1%	-7.3%	-1.0%	-0.7%	nt
CC(C)(C)NC(=O)C(c1ccncc1)N(C(=O)Cn1nnc(-c2ccc(F)cc2)n1)c1ccccc1F (stereo not given)	2.5%	-2.2%	8.3%	-16.7%	1.4%	nt
CCOC(=O)c1sc(NC(=O)c2ccco2)c(C#N)c1C	-1.8%	0.0%	14.4%	13.5µM*	-2.1%	-2.6%
SMILES	ELG1 genotoxic	NPC1 promoter act	ELG1 repair inh	FLuc counter	Rab9 promoter act	SMN2 splice enh
COC(=O)c1ccc(COc2ccc(C(C)(C)C)cc2)o1	?	0.708µM*	?	16.9µM*	0.355µM*	nt
CCOC(=O)c1cccc(NC(=O)CCc2c(C)nn(-c3ccc(N4CCCCC4)nn3)c2C)c1	nt	nt	nt	10.7µM*	nt	nt
CCOc1ccc(CNS(=O)(=O)c2cc(-c3cc(C)no3)ccc2C)cc1OC	nt	nt	nt	-1.2%	nt	nt
COc1cc(/C=C/c2cccc[n+]2C)ccc1OCC(=O)Nc1ccccc1C	-7.6%	0.0%	-13.0%	-1.8%	-1.3%	nt
Cc1cc(/C=N/NC(=O)c2cccc(N(C)C)c2)c(C)n1-c1cc(C(=O)O)cc(C(=O)O)c1	?	16.6%	?	23.9µM*	?	?
O=c1ccc(-c2ccccc2)nn1Cc1ccccc1F	2.6%	-1.6%	-23.4%	-2.1%	2.8%	nt
CSc1ncc(C(=O)Nc2cccc(Cl)c2C)c(C)n1	-1.0%	-3.0%	6.3%	2.8%	-1.6%	nt
Cc1nc(N2CCN(Cc3ccccc3)CC2)c(C#N)c2c1COC(C)(C)C2	-9.0%	-7.3%	7.31µM*	-10.3%	0.2%	-54.9%
COc1ccc(-c2nc(C)c(CCNC(=O)c3cccc(C)c3)s2)cc1OC	nt	nt	nt	23.9µM*	nt	nt
COc1ccccc1C1=CC(=O)C[C@H](c2ccc(Cl)cc2)C1	0.4%	-0.9%	?	1.7%	-4.2%	nt
CN(C)S(=O)(=O)c1ccc(C(=O)NCc2nnc(SCC(=O)N3CCCC3)o2)cc1	1.9%	-0.5%	20.3%	0.7%	3.1%	nt
COc1ccc(-c2csc(-n3cccn3)n2)cc1	?	2.51µM*	?	3.79µM*	1.41µM*	nt
C/C(=N\Nc1ccc(C(=O)O)cc1)c1ccc2c(c1)Nc1ccccc1S2	11.1%	?	?	2.13µM*	?	nt
COc1ccc(/C=C\c2onc(C)c2S(=O)(=O)N2CCC(C(=O)Nc3cccc(Cl)c3)CC2)cc1	nt	nt	nt	-8.2%	nt	-4.0%
CCN(CC)c1ccc2c(C)c(Cl)c(=O)oc2c1	1.0%	0.0%	?	0.7%	0.4%	nt
Cc1ccccc1Nc1c(-c2ccc(N3CCOCC3)cc2)nc2cccc(C)n12	nt	nt	nt	1.35µM*	nt	17.9%
CNc1nc(N2CCc3ccccc32)ncc1F	?	2.51µM*	?	5.36µM*	2.24µM*	?
Cc1cccc(C(=O)Nc2cccc(NC(=O)c3ccccc3)c2)c1	-1.7%	9.5%	-29.9%	16.9µM*	-3.0%	nt
COC(c1ccccc1)c1nnc(CCC(=O)N(C)CCCC2CCCC2)o1 (stereo not given)	3.9%	2.3%	?	?	6.0%	nt
O=C(CSc1nc2c(oc3ccccc32)c(=O)[nH]1)Nc1cccc(Cl)c1	nt	nt	nt	1.2µM*	nt	20µM*
COc1ccc2c(c1)O[C@@H](c1cccc(C(F)(F)F)c1)[C@H](OC(=O)NS(=O)(=O)c1ccc(C)cc1)C2=O	nt	nt	nt	nt	nt	-1.1%

Screening results (PubChem)
